Reference: PubChem BioAssay AID1159580 (chemical genetic matrix, 2015)
Several values for one entry are separate records, joined by “and”; a condition that tells them apart may be missing. Equal entries are not always repeated. Out of some 5,500 compounds screened, about 2,000 (36%) were called active. About 18% were inconclusive and are not listed. Rule as the data show it: active = normalized growth mostly below about 0.91 (no sharp cut-off); inconclusive = no clear call, values can overlap the other calls; inactive = mostly above about 0.92. Some of the results follow.

Test: chemical genetic growth profiling, strain panel (AID 1159580);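 also: tested at 20 µM; growth read once vehicle control cultures reached saturation at 30 °C; 1 = growth at the plate median or of vehicle wells; lower values mean less growth of the strain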
Settings: S. cerevisiae deletion strains, growth OD

Measured: normalized growth

O=C1C=CC(=C(c2ccc(O)cc2)c2ccc(O)cc2)C=C1
inactive: locus YAL013W, strain DEP1, active compounds read low 0.985 | locus YAL021C, strain ccr4, active compounds read low 1 | locus YAL026C, strain drs2, active compounds read low 0.972 | locus YAL030W, strain snc1, active compounds read low 1 | locus YBL061C, strain skt5, active compounds read low 0.982 | locus YBR009C, strain hhf1, active compounds read low 0.981 | locus YBR021W, strain FUR4, active compounds read low 0.992 | locus YBR023C, strain chs3, active compounds read low 0.968 | locus YBR171W, strain sec66, active compounds read low 0.968 | locus YBR229C, strain ROT2, active compounds read low 0.991 | locus YBR231C, strain swc5, active compounds read low 0.987 | locus YBR279W, strain paf1, active compounds read low 0.99 | locus YCL011C, strain gbp2, active compounds read low 0.972 | locus YCL016C, strain dcc1, active compounds read low 1.01 | locus YCL029C, strain bik1, active compounds read low 0.99 | locus YCL069W, strain vba3, active compounds read low 0.959 | locus YCR088W, strain abp1, active compounds read low 0.975 | locus YDL005C, strain med2, active compounds read low 0.977 | locus YDL035C, strain GPR1, active compounds read low 1 | locus YDL040C, strain nat1, active compounds read low 0.991 | locus YDL074C, strain BRE1, active compounds read low 1.06 | locus YDL101C, strain DUN1, active compounds read low 1 | locus YDL134C, strain PPH21, active compounds read low 0.998 | locus YDL185W, strain tfp1, active compounds read low 1 | locus YDL192W, strain arf1, active compounds read low 0.982 | locus YDR001C, strain nth1, active compounds read low 0.975 | locus YDR069C, strain doa4, active compounds read low 0.952 | locus YDR101C, strain arx1, active compounds read low 0.995 | locus YDR137W, strain rgp1, active compounds read low 0.988 | locus YDR150W, strain NUM1, active compounds read low 1.01 | locus YDR159W, strain sac3, active compounds read low 0.972 | locus YDR162C, strain NBP2, active compounds read low 1.01 | locus YDR195W, strain ref2 0.927 | locus YDR297W, strain sur2, active compounds read low 0.987 | locus YDR318W, strain mcm21, active compounds read low 0.982 | locus YDR334W, strain swr1, active compounds read low 0.962 | locus YDR335W, strain msn5, active compounds read low 0.968 | locus YDR388W, active compounds read low 0.972 | locus YDR392W, strain spt3, active compounds read low 0.986 | locus YDR502C, strain sam2, active compounds read low 1 | locus YEL003W, strain gim4, active compounds read low 0.974 | locus YEL037C, strain rad23, active compounds read low 0.973 | locus YEL061C, strain CIN8 (second series), active compounds read low 0.938 | locus YEL061C, strain CIN8, active compounds read low 1.01 | locus YER015W, strain faa2, active compounds read low 0.99 | locus YER016W, strain bim1, active compounds read low 0.983 | locus YER110C, active compounds read low 0.976 | locus YER111C, strain swi4, active compounds read low 0.969 | locus YER155C, strain BEM2 (second series), active compounds read low 1.01 | locus YER155C, strain BEM2, active compounds read low 0.997 | locus YER167W, strain BCK2, active compounds read low 0.993 | locus YFR010W, strain ubp6, active compounds read low 0.945 | locus YGL078C, strain dbp3, active compounds read low 0.994 | locus YGL086W, strain mad1, active compounds read low 0.986 | locus YGL167C, strain pmr1, active compounds read low 0.994 | locus YGL173C, strain kem1, active compounds read low 0.98 | locus YGL227W, strain vid30, active compounds read low 0.971 | locus YGL240W, strain doc1, active compounds read low 0.983 | locus YGL248W, strain PDE1, active compounds read low 0.991 | locus YGL253W, strain hxk2, active compounds read low 0.967 | locus YGR078C, strain PAC10, active compounds read low 1.03 | locus YGR135W, strain pre9, active compounds read low 1 | locus YGR229C, strain SMI1, active compounds read low 1.02 | locus YGR252W, strain gcn5, active compounds read low 0.97 | locus YHR013C, strain ard1, active compounds read low 0.985 | locus YHR027C, strain rpn1, active compounds read low 1 | locus YHR030C, strain SLT2, active compounds read low 0.994 and 1.04 | locus YHR079C, strain IRE1 (second series), active compounds read low 0.989 | locus YHR079C, strain IRE1, active compounds read low 1.05 | locus YHR094C, strain hxt1, active compounds read low 0.989 | locus YHR129C, strain ARP1, active compounds read low 0.994 | locus YHR142W, strain chs7, active compounds read low 0.962 | locus YHR200W, strain rpn10, active compounds read low 0.988 | locus YIL066C, strain RNR3, active compounds read low 0.992 | locus YIL073C, strain SPO22, active compounds read low 0.976 | locus YIL125W, strain kgd1, active compounds read low 0.995 | locus YIR030C, strain dcg1, active compounds read low 0.986 | locus YJL092W, strain hpr5, active compounds read low 0.953 | locus YJL095W, strain BCK1 (second series), active compounds read low 0.975 | locus YJL095W, strain BCK1, active compounds read low 1.03 and 1.02 | locus YJL115W, strain asf1, active compounds read low 0.966 | locus YJL129C, strain trk1, active compounds read low 0.965 | locus YJL134W, strain LCB3, active compounds read low 0.994 | locus YJL154C, strain vps35, active compounds read low 0.98 | locus YJL164C, strain tpk1, active compounds read low 1 | locus YJL166W, strain qcr8, active compounds read low 0.984 | locus YJL168C, strain set2, active compounds read low 0.98 | locus YJL187C, strain SWE1 (second series), active compounds read low 0.998 | locus YJL187C, strain SWE1, active compounds read low 0.993 | locus YJR043C, strain POL32, active compounds read low 1.04 | locus YJR066W, strain TOR1, active compounds read low 0.979
